A short description of experiment [1]: ATG_DR4_LXR_CIS: Attagene CIS-FACTORIAL HepG2 Assay for human Liver X Receptor (LXR), DR4 submotif (AID 2282929). The conditions noted are these: HepG2 Attagene DR4 cis-reporter, mRNA transcription; actives raise or lower the signal. In a few lines:
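DR4 cis-reporter in HepG2, 24 h exposure. Detection: RT-PCR, 6-FAM labelling, CE fragment analysis. Endpoint fitted bidirectionally, DMSO = baseline.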

Experiment [2] concerns the target Aryl hydrocarbon receptor (Homo sapiens) (UniProt P35869). Description: ATG_Ahr_CIS: Attagene CIS-FACTORIAL HepG2 Assay for human Aryl Hydrocarbon Receptor (Ahr) (AID 2282930). The conditions noted are these: HepG2 AhR cis-factorial reporter transcription; actives raise or lower the signal. The gist of the method:
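HepG2 cells transiently transfected with cis-element-driven multiplexed reporter transcription units; endogenous transcription factor activity measured as reporter mRNA 24 h after dosing. RT-PCR, 6-FAM labelling, HpaI digestion, capillary electrophoresis; bidirectional fitting versus DMSO baseline.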

A short description of experiment [3]: ATG_AP_1_CIS: Attagene CIS-FACTORIAL HepG2 Assay for human Activator Protein 1 (AP-1) (AID 2282931). The conditions noted are these: HepG2 Attagene cis-factorial AP-1 reporter mRNA; actives raise or lower the signal. The gist of the method:
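Cis-regulated reporter units transiently expressed in HepG2 report endogenous transcription-factor activity. Signal: reporter mRNA at 24 h, via RT-PCR and fluorescent capillary electrophoresis. Endpoint derived by bidirectional fitting, DMSO as negative control.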

A short description of experiment [4]: ATG_AP_2_CIS: Attagene CIS-FACTORIAL HepG2 Assay for human Activator Protein 2 (AP-2) (AID 2282932). The conditions noted are these: HepG2 AP-2 cis-reporter, Attagene transcription factor profiling; actives raise or lower the signal. The gist of the method: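 Cells (HepG2) transfected with promoter-driven reporter constructs, treated 24 h. Total RNA reverse-transcribed, reporter cDNA PCR-amplified, FAM-labelled by primer extension, digested, resolved by capillary electrophoresis. Activity fitted both directions versus DMSO.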

The nature of experiment [5]: ATG_BRE_CIS: Attagene CIS-FACTORIAL HepG2 Assay for human Bone Morphogenetic Protein (BMP) Response Element (BRE) (AID 2282933). The conditions noted are these: HepG2 BMP response element reporter, Attagene transcription factor profiling; actives raise or lower the signal. In a few lines:
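A HepG2 multiplex reporter system measured inducible reporter mRNA 24 h post-dosing. Detection: RT-PCR, 6-FAM primer extension, HpaI digestion, capillary electrophoresis. Activity fitted bidirectionally relative to DMSO.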

For experiment [6], the target named is Retinoic acid receptor alpha (Homo sapiens) (UniProt P10276). In words: ATG_DR5_RAR_CIS: Attagene CIS-FACTORIAL HepG2 Assay for human Retinoic Acid Receptor Alpha (RARE), DR5 submotif (AID 2282934).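 As to AC50: reporter responds to endogenous RAR alpha beta and gamma in HepG2 not RARA alone.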 Conditions: HepG2 Attagene cis-factorial RARE DR5 reporter, mRNA; actives raise or lower the signal. In a few lines:
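HepG2 cells transiently transfected with multiplexed reporter units under cis (DR5 RARE) promoters, so endogenous transcription factor activity is measured. After 24 h compound exposure, reporter mRNA is quantified by RT-PCR with fluorescent labelling and capillary electrophoresis; bidirectional fitting versus DMSO.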

Experiment [7] can be described thus: ATG_E_Box_CIS: Attagene CIS-FACTORIAL HepG2 Assay for human Enhancer Box (E-box) (AID 2282936). Conditions: HepG2 E-box cis-reporter transcription, actives raise or lower the signal. The gist of the method: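 Endogenous transcription factor activity was sensed in human HepG2 liver cells through transfected cis-promoter reporter units. After 24 h of dosing, total RNA was reverse-transcribed and reporter cDNA resolved by capillary electrophoresis.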

A short description of experiment [8]: ATG_M_61_CIS: Attagene CIS-FACTORIAL HepG2 Assay for M61 Transcription Factor (Internal Marker) (AID 2282937). The conditions noted are these: HepG2 Attagene CIS-FACTORIAL M61 internal marker reporter; actives raise or lower the signal. The gist of the method: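 Background-control endpoint: HepG2 cells with cis-regulated reporter constructs, 24 h exposure, reporter mRNA detected via fluorescent primer extension and capillary electrophoresis; values from bidirectional fitting with DMSO baseline.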

The nature of experiment [9]: ATG_EGR_CIS: Attagene CIS-FACTORIAL HepG2 Assay for human Early Growth Response 1 (EGR1) (AID 2282938). The conditions noted are these: HepG2 Attagene CIS-FACTORIAL EGR reporter mRNA; actives raise or lower the signal. In a few lines: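 Endpoint derived by bidirectional fitting versus DMSO vehicle. Method: cis-promoter reporter units transfected into HepG2, 24 h dosing, RNA isolation, RT-PCR with 6-FAM primer extension and HpaI digestion, then capillary electrophoresis fluorescence detection.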

Experiment [10] in a line: ATG_M_19_CIS: Attagene CIS-FACTORIAL HepG2 Assay for M19 Transcription Factor (Internal Marker) (AID 2282939). The conditions noted are these: HepG2 Attagene CIS-FACTORIAL M19 internal marker reporter; actives raise or lower the signal. The gist of the method:
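Chemical-treated HepG2 (24 h) with MRTU constructs; reporter transcripts detected by fluorescent RT-PCR fragment analysis on capillary electrophoresis. Internal background marker, DMSO as baseline.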

Experiment [11] can be described thus: ATG_ERE_CIS: Attagene CIS-FACTORIAL HepG2 Assay for Estrogen Response Element (ERE) (AID 2282940). Conditions: HepG2 ERE cis-reporter, Attagene RNA transcript; actives raise or lower the signal. In a few lines:
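Human liver cells (HepG2) bearing transiently transfected, promoter-regulated reporter units were exposed 24 h. Reporter mRNA induction was detected by capillary electrophoresis of labelled RT-PCR products and fitted bidirectionally to DMSO.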

The nature of experiment [12]: ATG_Ets_CIS: Attagene CIS-FACTORIAL HepG2 Assay for human Erythroblast Transformation Specific (ETS) (AID 2282941). The conditions noted are these: HepG2 ETS cis-reporter transcription, actives raise or lower the signal. The gist of the method:
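RT-PCR/capillary electrophoresis fluorescence read-out of reporter mRNA; HepG2 transient multi-reporter transfection; 24 h compound exposure; gain or loss of signal fitted bidirectionally relative to DMSO.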

Experiment [13] has as its target Hepatocyte nuclear factor 3-beta (Homo sapiens) (UniProt Q9Y261). Description: ATG_FoxA2_CIS: Attagene CIS-FACTORIAL HepG2 Assay for human Forkhead box A2 (FOXA2) (AID 2282942). Conditions: HepG2 cis-reporter transcription factor activity, 24 h; actives raise or lower the signal. In a few lines: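 Measured: reporter mRNA induction or loss in HepG2 transiently carrying multiple cis-regulated reporter units, 24 h after dosing. Quantified by RT-PCR plus capillary electrophoresis, normalised to DMSO.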

A short description of experiment [14]: ATG_FoxO_CIS: Attagene CIS-FACTORIAL HepG2 Assay for human Forkhead box O (FoxO) (AID 2282943). Conditions: HepG2 Attagene cis-reporter, FoxO element, mRNA; actives raise or lower the signal. In a few lines:
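HepG2 cells transiently transfected with cis-promoter-driven multiple reporter transcription units; 24 h after chemical dosing, reporter mRNA quantified by RT-PCR, fluorescent primer extension, HpaI digestion and capillary electrophoresis. Bidirectional fitting versus DMSO baseline.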

Experiment [15] can be described thus: ATG_GATA_CIS: Attagene CIS-FACTORIAL HepG2 Assay for human GATA Binding Protein (AID 2282944). The conditions noted are these: HepG2 GATA cis-element reporter, Attagene multiplex mRNA; actives raise or lower the signal. In a few lines: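 Transfected cis-reporter HepG2 cells were treated with chemicals for 24 hours. Total RNA was then converted to cDNA, amplified with reporter-specific primers and analysed by fluorescent capillary electrophoresis, using DMSO-treated wells as baseline.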

Experiment [16] is described as follows: ATG_GLI_CIS: Attagene CIS-FACTORIAL HepG2 Assay for human Zinc Finger Protein GLI1 (AID 2282945). The conditions noted are these: HepG2, Attagene cis-factorial reporter mRNA, GLI element; actives raise or lower the signal. In a few lines: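 HepG2 cells transiently transfected with cis-promoter multiplexed reporter units report endogenous transcription factor activity. After 24 h chemical exposure, reporter mRNA was quantified by RT-PCR, 6-FAM labelling, HpaI digestion and capillary electrophoresis, with bidirectional fitting against DMSO.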

The target of experiment [17] is Bile acid receptor (Homo sapiens) (UniProt Q96RI1). Description: ATG_IR1_CIS: Attagene CIS-FACTORIAL HepG2 Assay for human Nuclear Receptor Subfamily 1 Group H Member 4 (NR1H4), IR1 submotif (AID 2282946). The conditions noted are these: IR1 reporter transcription, actives raise or lower the signal. In a few lines: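 Readout: reporter transcript levels by RT-PCR with fluorescent capillary electrophoresis, from HepG2 cells transiently transfected with multiplexed cis-regulated reporters and dosed 24 h. Gain- or loss-of-signal fitted versus DMSO negative control.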
Bile acid receptor (Homo sapiens), sequence (Q96RI1 whole entry, looked up): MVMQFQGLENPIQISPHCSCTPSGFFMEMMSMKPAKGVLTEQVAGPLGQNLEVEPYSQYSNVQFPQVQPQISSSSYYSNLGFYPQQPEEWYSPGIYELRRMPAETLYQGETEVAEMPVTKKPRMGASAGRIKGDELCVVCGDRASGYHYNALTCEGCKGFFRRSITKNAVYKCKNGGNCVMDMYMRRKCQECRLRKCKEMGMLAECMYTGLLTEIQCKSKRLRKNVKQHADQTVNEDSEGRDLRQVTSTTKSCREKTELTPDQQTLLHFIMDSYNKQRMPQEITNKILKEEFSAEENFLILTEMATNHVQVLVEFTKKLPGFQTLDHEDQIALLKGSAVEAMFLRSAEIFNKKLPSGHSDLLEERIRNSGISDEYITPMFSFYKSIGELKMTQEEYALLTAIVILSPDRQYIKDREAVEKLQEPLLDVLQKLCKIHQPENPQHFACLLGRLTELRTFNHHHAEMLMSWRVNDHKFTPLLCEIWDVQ

Experiment [18] can be described thus: ATG_GRE_CIS: Attagene CIS-FACTORIAL HepG2 Assay for human Glucocorticoid Response Elements (GRE) (AID 2282947). The conditions noted are these: HepG2 GRE cis-reporter, Attagene multiplex mRNA; actives raise or lower the signal. In a few lines:
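Cells (HepG2) bearing transfected cis-promoter reporter transcription units were treated with chemical for 24 hours. Reporter mRNA was measured via RT-PCR with capillary electrophoresis, and activity was fitted in both directions relative to DMSO.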

Experiment [19] can be described thus: ATG_ISRE_CIS: Attagene CIS-FACTORIAL HepG2 Assay for human Interferon Regulatory Factor 1 (IRF1) binding to an Interferon-Stimulated Response Element (ISRE) (AID 2282948). The conditions noted are these: HepG2 ISRE cis-reporter (Attagene), mRNA transcription readout; actives raise or lower the signal. The gist of the method:
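Read-out: fluorescent RT-PCR products resolved by capillary electrophoresis, reporting endogenous transcription factor activity via ISRE-driven reporter mRNA in transfected HepG2 cells dosed for 24 h; gain or loss fitted relative to DMSO.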

The target in experiment [20] is Transcription factor E2F1 (Homo sapiens) (UniProt Q01094). Description: ATG_E2F_CIS: Attagene CIS-FACTORIAL HepG2 Assay for human E2F Transcription Factor 1 (AID 2282935). The conditions noted are these: HepG2 Attagene cis-reporter, E2F reporter RNA transcripts; actives raise or lower the signal. The gist of the method: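 First, HepG2 cells were transfected with reporter transcription units. Next, they were dosed for 24 h. Then RNA was isolated, converted to cDNA, PCR-amplified, FAM-labeled, HpaI-digested and analyzed by capillary electrophoresis.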
Transcription factor E2F1 (Homo sapiens), sequence (Q01094 whole entry, looked up): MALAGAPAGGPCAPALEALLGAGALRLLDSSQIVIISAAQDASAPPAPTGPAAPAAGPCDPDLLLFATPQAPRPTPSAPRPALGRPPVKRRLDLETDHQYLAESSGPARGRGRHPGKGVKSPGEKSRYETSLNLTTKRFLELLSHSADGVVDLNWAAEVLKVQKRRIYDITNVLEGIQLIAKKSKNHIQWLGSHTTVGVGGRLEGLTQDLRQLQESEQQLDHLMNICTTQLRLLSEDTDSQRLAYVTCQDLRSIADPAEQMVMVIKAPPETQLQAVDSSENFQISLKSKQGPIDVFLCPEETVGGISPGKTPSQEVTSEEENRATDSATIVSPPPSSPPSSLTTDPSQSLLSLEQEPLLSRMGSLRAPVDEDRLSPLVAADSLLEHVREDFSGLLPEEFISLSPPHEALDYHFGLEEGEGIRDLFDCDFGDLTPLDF

Results on 3 compounds are retold here after PubChem BioAssay (EPA / NIEHS).

SMILES strings stand for the structures. Calls of active or inactive are those of the source. The calls were made as follows: active = hit-call score of the fitted dose curve at least 0.9, where 1 is the maximum; inactive = score below 0.9.

What is called AC50 is the concentration at which the activity in the assay is half-maximal.

Hepatocyte nuclear factor 3-beta (Homo sapiens), sequence (Q9Y261 whole entry, looked up): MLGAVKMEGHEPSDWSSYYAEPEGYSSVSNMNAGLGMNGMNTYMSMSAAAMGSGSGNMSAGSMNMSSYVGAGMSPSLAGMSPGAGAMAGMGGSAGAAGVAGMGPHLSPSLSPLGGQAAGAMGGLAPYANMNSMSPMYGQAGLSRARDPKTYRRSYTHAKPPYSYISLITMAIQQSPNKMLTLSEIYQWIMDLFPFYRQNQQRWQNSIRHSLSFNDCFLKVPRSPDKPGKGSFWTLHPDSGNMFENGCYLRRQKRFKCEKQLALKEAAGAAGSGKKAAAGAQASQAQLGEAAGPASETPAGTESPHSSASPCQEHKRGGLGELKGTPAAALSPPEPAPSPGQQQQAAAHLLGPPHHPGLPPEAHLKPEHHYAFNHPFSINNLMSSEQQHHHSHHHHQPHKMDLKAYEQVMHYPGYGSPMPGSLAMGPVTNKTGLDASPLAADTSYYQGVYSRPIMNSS
Aryl hydrocarbon receptor (Homo sapiens), sequence (P35869 whole entry, looked up): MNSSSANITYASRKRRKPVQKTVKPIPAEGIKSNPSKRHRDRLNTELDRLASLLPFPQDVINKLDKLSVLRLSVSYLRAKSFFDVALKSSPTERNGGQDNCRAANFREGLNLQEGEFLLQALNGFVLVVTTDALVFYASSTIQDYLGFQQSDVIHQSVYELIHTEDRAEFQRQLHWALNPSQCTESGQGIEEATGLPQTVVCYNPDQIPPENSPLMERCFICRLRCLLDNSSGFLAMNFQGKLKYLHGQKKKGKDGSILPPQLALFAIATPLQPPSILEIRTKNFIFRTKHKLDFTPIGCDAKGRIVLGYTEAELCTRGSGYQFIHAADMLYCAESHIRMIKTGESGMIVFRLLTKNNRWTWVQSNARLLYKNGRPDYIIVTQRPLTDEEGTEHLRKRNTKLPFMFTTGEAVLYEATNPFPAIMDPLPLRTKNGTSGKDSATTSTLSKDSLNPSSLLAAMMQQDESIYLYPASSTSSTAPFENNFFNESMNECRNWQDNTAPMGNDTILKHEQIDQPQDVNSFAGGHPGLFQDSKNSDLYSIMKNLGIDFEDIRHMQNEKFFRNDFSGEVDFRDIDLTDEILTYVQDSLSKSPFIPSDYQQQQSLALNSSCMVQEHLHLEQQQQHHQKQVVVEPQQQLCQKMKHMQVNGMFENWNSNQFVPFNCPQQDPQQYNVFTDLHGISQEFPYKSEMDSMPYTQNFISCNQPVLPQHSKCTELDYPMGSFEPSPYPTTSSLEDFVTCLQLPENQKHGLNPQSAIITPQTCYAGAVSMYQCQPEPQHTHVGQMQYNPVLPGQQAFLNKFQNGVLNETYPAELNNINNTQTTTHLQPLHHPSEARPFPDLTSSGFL
Retinoic acid receptor alpha (Homo sapiens), sequence (P10276 whole entry, looked up): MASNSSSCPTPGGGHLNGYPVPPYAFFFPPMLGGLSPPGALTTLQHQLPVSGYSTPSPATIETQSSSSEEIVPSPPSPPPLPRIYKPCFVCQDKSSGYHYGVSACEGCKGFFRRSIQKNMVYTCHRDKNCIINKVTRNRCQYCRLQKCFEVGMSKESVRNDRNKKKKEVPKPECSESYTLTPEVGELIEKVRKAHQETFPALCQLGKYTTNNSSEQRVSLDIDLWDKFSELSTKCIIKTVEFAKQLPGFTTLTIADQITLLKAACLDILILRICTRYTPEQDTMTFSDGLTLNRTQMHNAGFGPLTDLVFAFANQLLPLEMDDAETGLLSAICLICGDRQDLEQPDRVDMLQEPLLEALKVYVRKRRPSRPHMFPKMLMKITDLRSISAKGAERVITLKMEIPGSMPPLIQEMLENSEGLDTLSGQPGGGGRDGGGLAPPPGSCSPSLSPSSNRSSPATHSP

For the compound `CCOCn1c(-c2ccc(Cl)cc2)c(C#N)c(Br)c1C(F)(F)F`, the AC50 in experiment [1] was 8.63 µM (active); in experiment [2], 170 µM (active); in experiment [4] it was 3.76 µM (active); in experiment [5], 1.1 µM (active); in experiment [6], 0.518 µM (active); in [9] it was 1.83 µM (active). In addition, the AC50 is 60.1 µM (active) in experiment [12]; 157 µM (active) in experiment [16]; 38.3 µM (active) in experiment [17]; 38.1 µM (active) in experiment [18]; 1.42 µM (active) in [19]. Also, the outcome in experiment [3], in experiment [7], in experiment [8], in experiment [10], in [11] and in [13] was inactive. For the same compound, the call in [14] and in experiment [15] was inactive.

`O=S1(=O)OC(c2cc(Br)c(O)c(Br)c2)(c2cc(Br)c(O)c(Br)c2)c2ccccc21`: the compound was called inactive in experiment [1], in experiment [3], in experiment [4], in experiment [5], in [6] and in experiment [7]. For the same compound, the result in experiment [8], in experiment [9], in experiment [10], in [11], in experiment [12] and in [13] was inactive. For the same compound, the compound was called inactive in experiment [14], in experiment [15], in experiment [16], in experiment [17], in experiment [18] and in [19]. Besides, in experiment [2], the concentration at half-maximal activity (AC50) is 26 µM (active).

Consider `N#Cc1ccc(Cl)cc1`, for which the call in [1], in [2], in experiment [3], in [4], in [5] and in [20] was inactive. Moreover, the result in experiment [7], in experiment [8], in experiment [9], in experiment [10], in experiment [11] and in [12] was inactive. Also, the compound was called inactive in [13], in [14], in experiment [15], in experiment [16], in experiment [18] and in experiment [19].
